For some assays here: Potency and affinity values are given separately. Activity calls are given as the source filed them. Unless noted, the rule behind the calls is not given here.
Key:
[1] = antimalarial activity against Dd2 strain (AID 2302;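 active = growth inhibition above 50% at the single 2 µM test dose, taken to imply half-maximal potency below 2 µM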;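 note: 0% = DMSO untreated growth and 100% = chloroquine plus artemisinin killed control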); details: P. falciparum Dd2 in RBCs, LDH growth readout, 72 h; at 2 µM; hits give high values
[2] = human hepatoma cell viability loss – ATP luminescence, cytotoxicity control for P. falciparum antimalarial project, primary screen (AID 2303;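 active = inhibition above 50%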;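 note: 0% = DMSO wells and 100% = digitonin-killed cells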); details: HepG2 viability, 24-48 h, at 10 µM, hits give high values
[3] = molecular target: L-lactate dehydrogenase (Plasmodium falciparum (isolate CDC / Honduras)) (UniProt Q27743); test: PfLDH activity inhibition – cell lysate, 3D7 strain, counter-screen for P. falciparum growth inhibition project (AID 2304);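 note: 0% = vehicle and 100% = reference inhibitor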; details: P. falciparum 3D7 crude extract, LDH APAD/NBT absorbance; at 2 µM; hits give high values
Chain of L-lactate dehydrogenase (Plasmodium falciparum (isolate CDC / Honduras)) (Q27743 whole entry, looked up): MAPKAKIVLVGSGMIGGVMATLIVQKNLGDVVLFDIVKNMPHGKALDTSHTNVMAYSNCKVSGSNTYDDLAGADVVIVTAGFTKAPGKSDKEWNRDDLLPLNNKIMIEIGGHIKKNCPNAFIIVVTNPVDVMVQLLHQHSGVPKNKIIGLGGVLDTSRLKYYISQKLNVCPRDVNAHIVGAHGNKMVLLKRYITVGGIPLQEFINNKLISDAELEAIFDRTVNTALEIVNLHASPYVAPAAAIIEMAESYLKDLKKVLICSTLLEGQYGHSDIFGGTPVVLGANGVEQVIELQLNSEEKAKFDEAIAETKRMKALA

[4] = inhibition of 3D7 malaria parasite growth – strain 3D7 (AID 2306);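 note: 0% = DMSO wells and 100% = chloroquine plus artemisinin control wells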; details: P. falciparum 3D7 erythrocytic growth, LDH absorbance, 72 h; at 2 µM; hits give high values
[5] = molecular target: Calcium-dependent protein kinase 1 (Plasmodium falciparum (isolate 3D7)) (UniProt P62344); test: PfCDPK1 kinase inhibitors, biochemical, TCAMS library (AID 1159585; cut-off not given, nearly all actives have IC50 up to about 0.98 µM;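 note: inhibitors leave more ATP so luminescence rises with inhibition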); details: recombinant PfCDPK1, Kinase-Glo ATP depletion luminescence
Chain of Calcium-dependent protein kinase 1 (Plasmodium falciparum (isolate 3D7)) (P62344 whole entry, looked up): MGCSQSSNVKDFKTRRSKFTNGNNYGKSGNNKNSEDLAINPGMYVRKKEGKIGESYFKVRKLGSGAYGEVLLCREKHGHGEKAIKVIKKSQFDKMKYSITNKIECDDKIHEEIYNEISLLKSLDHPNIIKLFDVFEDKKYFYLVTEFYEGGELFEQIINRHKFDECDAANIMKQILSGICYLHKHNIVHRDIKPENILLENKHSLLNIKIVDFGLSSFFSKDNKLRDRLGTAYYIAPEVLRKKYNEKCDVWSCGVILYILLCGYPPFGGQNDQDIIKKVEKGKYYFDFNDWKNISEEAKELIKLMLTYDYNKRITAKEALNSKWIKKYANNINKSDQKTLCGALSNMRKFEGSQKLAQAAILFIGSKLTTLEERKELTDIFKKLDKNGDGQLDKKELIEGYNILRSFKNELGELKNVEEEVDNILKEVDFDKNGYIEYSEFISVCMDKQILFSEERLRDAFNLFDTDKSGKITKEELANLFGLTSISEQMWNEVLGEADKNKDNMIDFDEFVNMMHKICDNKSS

[6] = molecular target: Plasmodium falciparum protein kinase 6 (PK6, PF3D7_1337100) (UniProt Q8IDW1); test: PfPK6 kinase inhibitors, biochemical, TCAMS library (AID 1159586); details: recombinant PfPK6, Kinase-Glo ATP depletion luminescence
Chain of Plasmodium falciparum protein kinase 6 (PK6, PF3D7_1337100) (Q8IDW1 1-305): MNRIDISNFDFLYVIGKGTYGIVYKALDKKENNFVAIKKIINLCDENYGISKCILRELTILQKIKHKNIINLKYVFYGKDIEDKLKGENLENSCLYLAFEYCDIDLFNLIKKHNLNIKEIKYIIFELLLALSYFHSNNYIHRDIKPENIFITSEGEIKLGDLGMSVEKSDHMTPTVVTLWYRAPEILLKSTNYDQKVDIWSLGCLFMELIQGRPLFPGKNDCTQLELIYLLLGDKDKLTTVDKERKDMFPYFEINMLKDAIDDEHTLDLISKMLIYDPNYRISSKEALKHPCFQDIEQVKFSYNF

[7] = molecular target: Protein kinase 7 (PK7), Plasmodium falciparum 3D7 (PF3D7_0213400) (UniProt Q7YTF7); test: inhibition of Plasmodium PK7 catalytic activity – biochemical, TCAMS antimalarial set, Kinase-Glo luminescence (AID 1159587); details: recombinant PfPK7, Kinase-Glo ATP depletion luminescence
Chain of Protein kinase 7 (PK7), Plasmodium falciparum 3D7 (PF3D7_0213400) (Q7YTF7 1-343): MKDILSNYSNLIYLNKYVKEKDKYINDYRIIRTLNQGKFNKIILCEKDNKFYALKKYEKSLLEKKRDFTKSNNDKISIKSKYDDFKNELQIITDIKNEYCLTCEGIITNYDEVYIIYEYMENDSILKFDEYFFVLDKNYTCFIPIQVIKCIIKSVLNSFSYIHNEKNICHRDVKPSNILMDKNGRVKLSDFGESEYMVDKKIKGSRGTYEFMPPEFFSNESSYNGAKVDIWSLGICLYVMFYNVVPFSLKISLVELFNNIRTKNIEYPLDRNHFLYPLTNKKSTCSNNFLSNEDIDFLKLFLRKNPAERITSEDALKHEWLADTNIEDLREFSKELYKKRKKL

[8] = molecular target: Calcium-dependent protein kinase 4 (Plasmodium falciparum (isolate 3D7)) (UniProt Q8IBS5); test: PfCDPK4 kinase inhibitors, biochemical, TCAMS library (AID 1159588; cut-off not given, nearly all actives have IC50 up to about 0.91 µM); details: recombinant PfCDPK4, Kinase-Glo ATP depletion luminescence
Chain of Calcium-dependent protein kinase 4 (Plasmodium falciparum (isolate 3D7)) (Q8IBS5 whole entry, looked up): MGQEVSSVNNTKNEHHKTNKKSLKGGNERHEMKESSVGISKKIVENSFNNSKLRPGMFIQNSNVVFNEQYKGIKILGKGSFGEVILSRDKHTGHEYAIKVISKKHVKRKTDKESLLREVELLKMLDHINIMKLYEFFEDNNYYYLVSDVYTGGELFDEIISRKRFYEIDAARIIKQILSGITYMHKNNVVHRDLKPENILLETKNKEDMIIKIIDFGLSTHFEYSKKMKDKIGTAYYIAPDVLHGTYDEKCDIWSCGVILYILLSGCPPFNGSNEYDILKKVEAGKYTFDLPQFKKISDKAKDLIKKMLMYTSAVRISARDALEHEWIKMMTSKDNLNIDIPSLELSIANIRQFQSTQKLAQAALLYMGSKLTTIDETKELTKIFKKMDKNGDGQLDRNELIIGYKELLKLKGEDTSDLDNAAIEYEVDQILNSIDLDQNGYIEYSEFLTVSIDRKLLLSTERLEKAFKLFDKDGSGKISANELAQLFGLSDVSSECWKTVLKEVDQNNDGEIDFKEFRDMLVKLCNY

c1ccc(Oc2ccc(Nc3ccnc4cc(-c5ccc(CN6CCNCC6)o5)ccc34)cc2)nc1
active: growth inhibition [1] 99% | growth inhibition [4] 100%
inactive: inhibition [2] 7% | inhibition [3] -1% | outcome [5] | outcome [6] | outcome [7] | outcome [8]

O=C(C=Cc1ccc([N+](=O)[O-])cc1)N1CCC(CCN2CCC(c3c[nH]c4ccccc34)CC2)CC1
inactive: growth inhibition [1] 48% | inhibition [3] -2% | outcome [5] | outcome [6] | outcome [7] | outcome [8]
active: inhibition [2] 60% | growth inhibition [4] 100%

COc1ccc(C=C2SC(=N)N(c3ccccc3OC)C2=O)cc1
active: growth inhibition [1] 95% | growth inhibition [4] 97%
inactive: inhibition [2] 47% | inhibition [3] 3% | outcome [5] | outcome [6] | outcome [7] | outcome [8]

COc1ccccc1C1CCN(C2CCC(NC(=O)/C=C/c3cc(C(F)(F)F)cc(C(F)(F)F)c3)CC2)CC1 (stereo not given)
inactive: growth inhibition [1] 21% | inhibition [2] 31% | inhibition [3] -4% | outcome [5] | outcome [6] | outcome [7] | outcome [8]
active: growth inhibition [4] 92%

Cc1nc2ccc(F)cc2n1C1CCN(C(=O)Cc2ccc(F)c(F)c2)CC1
inactive: inhibition [2] 2% | inhibition [3] 0% | outcome [5] | outcome [6] | outcome [7] | outcome [8]
active: growth inhibition [1] 99% | growth inhibition [4] 100%

CN(C)CCNCc1cccc(-c2cccc(-c3nc4ccccc4[nH]3)c2)c1
inactive: inhibition [2] 7% | inhibition [3] -3% | outcome [5] | outcome [6] | outcome [7] | outcome [8]
active: growth inhibition [1] 63% | growth inhibition [4] 101%

COc1ccc2ncc(F)c(CCN3CCC(NCc4cc(C)c5c(c4)OCCO5)CC3)c2n1
inactive: inhibition [2] 20% | inhibition [3] 0% | outcome [5] | outcome [6] | outcome [7] | outcome [8]
active: growth inhibition [1] 67% | growth inhibition [4] 100%

CCOc1ccc(C(=O)N2CCOC(CCN3CCC4(CCc5ccccc54)CC3)(c3ccc(Cl)c(Cl)c3)C2)cc1 (stereo not given)
inactive: growth inhibition [1] 25% | inhibition [2] 25% | inhibition [3] 1% | outcome [5] | outcome [6] | outcome [7] | outcome [8]
active: growth inhibition [4] 81%

NC(N)=NN=Cc1ccccc1OCc1ccccc1Cl
active: growth inhibition [4] 101%
inactive: growth inhibition [1] 30% | inhibition [2] 14% | inhibition [3] 5% | outcome [5] | outcome [6] | outcome [7] | outcome [8]

CN(C)CCNc1nccc(N2CCc3ncnc(Nc4ccc(OCc5cccc(F)c5)c(Cl)c4)c3C2)n1
inactive: inhibition [3] 6% | outcome [5] | outcome [6] | outcome [7] | outcome [8]
active: growth inhibition [1] 97% | inhibition [2] 65% | growth inhibition [4] 100%

c1ccc(-c2ccc(CNCCCNc3nc4ccccc4[nH]3)cc2)cc1
active: growth inhibition [4] 95%
inactive: growth inhibition [1] 0% | inhibition [2] 20% | inhibition [3] -4% | outcome [5] | outcome [6] | outcome [7] | outcome [8]

CCOc1cc(C=NNc2nc3ccccc3[nH]2)ccc1OCc1ccc([N+](=O)[O-])cc1
inactive: growth inhibition [1] 1% | inhibition [2] 2% | inhibition [3] -6% | outcome [5] | outcome [6] | outcome [7] | outcome [8]
active: growth inhibition [4] 100%

Oc1ccc2[nH]cc(C3CCN(CCC(c4ccccc4)c4ccccc4)CC3)c2c1
active: growth inhibition [4] 90%
inactive: growth inhibition [1] 42% | inhibition [2] 27% | inhibition [3] -3% | outcome [5] | outcome [6] | outcome [7] | outcome [8]

O=C(O[C@@H]1CN[C@H](C#Cc2cc3ncnc(Nc4ccc5c(cnn5Cc5cccc(F)c5)c4)c3s2)C1)N1CCCC1
inactive: inhibition [2] 9% | inhibition [3] -3% | outcome [5] | outcome [6] | outcome [7] | outcome [8]
active: growth inhibition [1] 56% | growth inhibition [4] 86%

O=C(NC1CCN(Cc2ccccc2)CC1)c1cc(-c2ccncc2)nc2ccc(Cl)cc12
active: growth inhibition [4] 97%
inactive: growth inhibition [1] 27% | inhibition [2] 17% | inhibition [3] 0% | outcome [5] | outcome [6] | outcome [7] | outcome [8]

Cn1nc(-c2cccc(CN[C@@H]3CCc4ccc(O)cc43)c2)c2cnc(NC3CCCC3)nc21
active: growth inhibition [1] 76% | growth inhibition [4] 100%
inactive: inhibition [2] 6% | inhibition [3] -2% | outcome [5] | outcome [6] | outcome [7] | outcome [8]

CCN1CCN(CCCNc2c3ccc(Cl)cc3nc3ccc(OC)cc23)CC1
inactive: inhibition [2] 34% | inhibition [3] -5% | outcome [5] | outcome [6] | outcome [7] | outcome [8]
active: growth inhibition [1] 100% | growth inhibition [4] 97%

CCc1ccc(NC(=O)c2ccc(CN3CCCN(CCC(C)C)CC3)cc2)cc1
active: growth inhibition [4] 96%
inactive: growth inhibition [1] 25% | inhibition [2] 48% | inhibition [3] -7% | outcome [5] | outcome [6] | outcome [7] | outcome [8]

CCOc1ccc(C(C)NC(=O)Nc2ccccc2)cc1OCC (stereo not given)
inactive: inhibition [2] 14% | inhibition [3] 1% | outcome [5] | outcome [6] | outcome [7] | outcome [8]
active: growth inhibition [1] 95% | growth inhibition [4] 96%

COc1ccc2nccc(NC(=O)C3CCC(NCc4cnc(SC)c([N+](=O)[O-])c4)CC3)c2n1 (stereo not given)
active: growth inhibition [4] 89%
inactive: growth inhibition [1] 44% | inhibition [2] 8% | inhibition [3] 5% | outcome [5] | outcome [6] | outcome [7] | outcome [8]

CN1CCN(c2cccc(Nc3nccc(NCC(O)c4ccccc4)n3)c2)CC1 (stereo not given)
active: growth inhibition [4] 101%
inactive: growth inhibition [1] 4% | inhibition [2] 30% | inhibition [3] -2% | outcome [5] | outcome [6] | outcome [7] | outcome [8]

CN1CCC[C@@H](Oc2cc3c(cc2Br)CCN3C(=O)Nc2ccc(-c3ccncc3)c(Cl)c2)C1
active: growth inhibition [1] 64% | growth inhibition [4] 99%
inactive: inhibition [2] 26% | inhibition [3] -7% | outcome [5] | outcome [6] | outcome [7] | outcome [8]

O=C(O)c1ccc2c(c1)N(C(=O)CNCc1ccc(F)cc1)CC(=O)N2CCCc1ccccc1
inactive: growth inhibition [1] -2% | inhibition [2] 1% | inhibition [3] 2% | outcome [5] | outcome [6] | outcome [7] | outcome [8]
active: growth inhibition [4] 95%

CCOc1ccc2c(c1)N(C(=O)C=Cc1ccccc1)C(C)(C)c1ssc(=S)c1-2
inactive: inhibition [2] 3% | inhibition [3] -1% | outcome [5] | outcome [6] | outcome [7] | outcome [8]
active: growth inhibition [1] 77% | growth inhibition [4] 83%

CCCCNCc1ccc(-c2nc(CN(Cc3ccc(Cl)c(Cl)c3)S(=O)(=O)c3ccc(NC(C)=O)cc3)cs2)cc1
active: growth inhibition [4] 96%
inactive: growth inhibition [1] 20% | inhibition [2] 30% | inhibition [3] 5% | outcome [5] | outcome [6] | outcome [7] | outcome [8]

CCN(C(=O)c1ccc(NC(=O)c2cccs2)cc1)c1nc2c(C)cccc2s1
active: growth inhibition [1] 85% | growth inhibition [4] 89%
inactive: inhibition [2] 24% | inhibition [3] -3% | outcome [5] | outcome [6] | outcome [7] | outcome [8]

COc1cccc(COCC(O)CN(CCc2ccccn2)C(=O)c2ccccc2F)c1 (stereo not given)
inactive: growth inhibition [1] 30% | inhibition [3] -1% | outcome [5] | outcome [6] | outcome [7] | outcome [8]
active: inhibition [2] 61% | growth inhibition [4] 97%

CCn1c(Cc2ccccc2)nnc1SCC(=O)N1c2ccccc2Sc2ccccc21
active: growth inhibition [1] 96% | growth inhibition [4] 99%
inactive: inhibition [2] -8% | inhibition [3] -1% | outcome [5] | outcome [6] | outcome [7] | outcome [8]

Cc1ccc(CNC(=O)[C@H](Cc2ccccc2)Nc2ccnc(NCC3CCCCC3)n2)cc1
inactive: inhibition [3] -2% | outcome [5] | outcome [6] | outcome [7] | outcome [8]
active: growth inhibition [1] 61% | inhibition [2] 84% | growth inhibition [4] 92%

CC(=O)c1cccc2[nH]c(C(=O)NC3CCC(CCN4CCc5ccc(C#N)cc5C4)CC3)cc12 (stereo not given)
active: growth inhibition [4] 96%
inactive: growth inhibition [1] 0% | inhibition [2] 12% | inhibition [3] 1% | outcome [5] | outcome [6] | outcome [7] | outcome [8]

COc1ccc(Cl)cc1N1CCN(CCCNC(=O)c2ccc(-c3nc4cc(Cl)c(F)cc4[nH]3)s2)CC1
inactive: inhibition [2] 12% | inhibition [3] 4% | outcome [5] | outcome [6] | outcome [7] | outcome [8]
active: growth inhibition [1] 98% | growth inhibition [4] 101%

Cc1ccccc1N1CCN(c2ccc(C(=O)NC3CC3)cn2)CC1
active: growth inhibition [1] 96% | growth inhibition [4] 96%
inactive: inhibition [2] 14% | inhibition [3] 0% | outcome [5] | outcome [6] | outcome [7] | outcome [8]

CN(C)c1ccc(-c2ccc(C(=O)NC3CCN(Cc4cccc(C(F)(F)F)c4)CC3)s2)cc1
active: growth inhibition [1] 77% | growth inhibition [4] 96%
inactive: inhibition [2] 35% | inhibition [3] 0% | outcome [5] | outcome [6] | outcome [7] | outcome [8]

Cc1[nH]c(C)c(-c2ccc(C(=O)c3ccccc3)cc2)c(=O)c1Br
active: growth inhibition [1] 96% | growth inhibition [4] 95%
inactive: inhibition [2] -10% | inhibition [3] 1% | outcome [5] | outcome [6] | outcome [7] | outcome [8]

O=C(NC1CCCCCC1)[C@@H]1CCCN1C(=O)c1ccc(O)c(-c2ccc(Cl)c(Cl)c2)c1
active: growth inhibition [1] 98% | growth inhibition [4] 99%
inactive: inhibition [2] -2% | inhibition [3] -7% | outcome [5] | outcome [6] | outcome [7] | outcome [8]

Cc1cc(N)c2cc(NC(=O)/C=C/c3ccccc3Cl)ccc2n1
active: growth inhibition [1] 98% | inhibition [2] 81% | growth inhibition [4] 100%
inactive: inhibition [3] -2% | outcome [5] | outcome [6] | outcome [7] | outcome [8]

O=S(=O)(Nc1ccc2nccc(N3CCNCC3)c2c1)c1ccc(-c2ccccc2)cc1
inactive: growth inhibition [1] -1% | inhibition [2] -3% | inhibition [3] -2% | outcome [5] | outcome [6] | outcome [7] | outcome [8]
active: growth inhibition [4] 101%

c1cc(CNCC2CCCO2)cc(-c2ccc(-c3nc4ccccc4[nH]3)s2)c1 (stereo not given)
inactive: growth inhibition [1] 30% | inhibition [2] 8% | inhibition [3] -2% | outcome [5] | outcome [6] | outcome [7] | outcome [8]
active: growth inhibition [4] 95%

Cc1nc(N)nc(N)c1Oc1cccc(Cl)c1
inactive: growth inhibition [1] -3% | inhibition [2] 49% | inhibition [3] 3% | outcome [5] | outcome [6] | outcome [7] | outcome [8]
active: growth inhibition [4] 94%

COc1ccc2nc(C)cc(NN=Cc3ccccc3F)c2c1
inactive: inhibition [2] 3% | inhibition [3] -4% | outcome [5] | outcome [6] | outcome [7] | outcome [8]
active: growth inhibition [1] 100% | growth inhibition [4] 100%

— PubChem BioAssay
